This is a sample that favours compounds with a hit; in the whole collection about 5% have one here.
CHT block = human CHT choline transport inhibition | Q9GZV3 | CHT-expressing cells, membrane potential dye, choline response; hits give low values | B-score at 10 µM | 310,000 tested, 0.86% active;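 active = B-score over 3 SD under the library average, and starting fluorescence ratio not unusually high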;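 also: choline stimulus applied at its EC90 after an EC20 pre-addition; B-score computed on integrated fluorescence ratio after choline addition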
AI-2 QS modul = modulators of Vibrio harveyi AI-2 quorum sensing system | 300,000 tested, 0.4% active | Vibrio harveyi JMH597 AI-2 luminescence/OD600 ratio, 9 h; hits give low values; strain lacks LuxN and CqsS sensors; 0 = neutral-control median | activity change, % at 7.5 µM; in the data active = activity change below about -75%, passing the limit was not always enough;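 also: luminescence divided by OD600 gain over 9 h not by final OD600 alone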
ALR inh = inhibitors of human sulfhydryl oxidase ALR; inhibition, % (concentration not given with the values); 290,000 tested, 3.8% active; purified ALR, DTT oxidation, H2O2 HRP-luminol luminescence; AID 485317;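 active = mean replicate inhibition above about 79%, with every replicate also reaching it, limit read from the data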
Target sequence (P55789 whole entry, looked up): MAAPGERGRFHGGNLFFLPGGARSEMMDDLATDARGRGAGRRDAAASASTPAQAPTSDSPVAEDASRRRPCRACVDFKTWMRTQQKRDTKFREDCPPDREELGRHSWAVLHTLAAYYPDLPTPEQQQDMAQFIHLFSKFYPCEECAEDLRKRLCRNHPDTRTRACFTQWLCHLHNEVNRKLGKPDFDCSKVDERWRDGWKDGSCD
CHT PAM = human CHT allosteric activation; Q9GZV3; CHT-expressing cells, membrane potential dye, choline EC20; hits give high values; LV-AA mutant CHT in HEK293 cells; 310,000 tested, 0.49% active; B-score at 10 µM;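 active = initial fluorescence not abnormally high and integrated response B-score, plate-corrected, over 3 SD above library mean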
PREPL inh = human PREPL enzyme inhibition. recombinant PREPL, fluorescence polarization activity-based probe. inhibition, % at 5.96 µM. Q4J6C6. 320,000 tested, 0.68% active; in the data active = inhibition above about 43%
Numbers stand for hits.

`CCOc1ccc(S(=O)(=O)N2CCCC(C(=O)NCC3CCCO3)C2)cc1Cl` (stereo not given) gave CHT block inactive, AI-2 QS modul inactive, ALR inh inactive, CHT PAM inactive and PREPL inh inactive.
For CC(NC(=O)CSc1nc2ccc(N)cc2s1)c1ccccc1 (stereo not given) the results were CHT block inactive, AI-2 QS modul inactive, ALR inh 96, CHT PAM inactive and PREPL inh inactive.
COc1ccc(NC(=O)c2nc3nc(C)cc(C(F)F)n3n2)cc1OC was read as CHT block inactive, AI-2 QS modul inactive, CHT PAM inactive and PREPL inh inactive.
S=c1nc(-c2ccccc2Cl)[nH][nH]1 was read as CHT block inactive, AI-2 QS modul inactive, ALR inh 99.3, CHT PAM inactive and PREPL inh inactive.
For N#CC1=C(SCC(=O)c2ccccc2)NC2=C(C(=O)CCC2)C1c1ccco1 (stereo not given) the results were CHT block inactive, AI-2 QS modul inactive, ALR inh 87.5, CHT PAM inactive and PREPL inh inactive.
Screening CC/C(=N\NC(=O)c1ccc(N(C)C)cc1)c1ccccc1 returned CHT block inactive, AI-2 QS modul inactive, CHT PAM inactive and PREPL inh inactive.
Screening Cc1ccsc1/C=N\NC(=O)c1cc(C(C)(C)C)[nH]n1 returned CHT block inactive, AI-2 QS modul inactive, ALR inh 89, CHT PAM inactive and PREPL inh inactive.
COc1nccnc1NS(=O)(=O)c1ccc(NC(=S)NC(=O)c2cccc(F)c2)cc1 was read as CHT block inactive, AI-2 QS modul inactive, ALR inh 91.0, CHT PAM inactive and PREPL inh inactive.
Screening O=C(NCCCO)c1ccc(CSc2nc3ccccc3c(=O)[nH]2)cc1 returned CHT block inactive, AI-2 QS modul inactive, ALR inh 100, CHT PAM inactive and PREPL inh inactive.
Screening O=C(CSc1nc2ccc(Cl)cc2[nH]1)Nc1ccc2[nH]c(=O)[nH]c2c1 returned CHT block inactive, AI-2 QS modul inactive, ALR inh 98, CHT PAM inactive and PREPL inh inactive.
CCCC(=O)Nc1nnc(S(=O)(=O)N(CC(C)C)c2ccccc2)s1 was read as CHT block inactive, AI-2 QS modul inactive, ALR inh inactive, CHT PAM inactive and PREPL inh inactive.
COc1ccc(C)cc1N(CC(=O)N/N=C/c1ccc2c(c1)OCO2)S(C)(=O)=O was read as CHT block inactive, AI-2 QS modul inactive, ALR inh inactive, CHT PAM inactive and PREPL inh inactive.
Screening CC1CCN(c2ccc(-c3cccc(NC(=O)c4ccco4)c3)nn2)CC1 returned CHT block inactive, AI-2 QS modul inactive, CHT PAM inactive and PREPL inh inactive.
`NS(=O)(=O)c1ccc(CCNC(=O)c2cc(-c3cc(Cl)ccc3O)n[nH]2)cc1` gave CHT block inactive, AI-2 QS modul inactive, ALR inh inactive, CHT PAM inactive and PREPL inh inactive.
For CC(C)Oc1ccc(CSC(=N)N)cc1 the results were CHT block inactive, AI-2 QS modul inactive, ALR inh 98, CHT PAM inactive and PREPL inh inactive.
Cc1nn(-c2ccccc2)c(C)c1NC(=O)COc1ccc([N+](=O)[O-])cc1 was read as CHT block inactive, AI-2 QS modul inactive, ALR inh inactive, CHT PAM inactive and PREPL inh inactive.
For Cc1cccc(OCC(=O)NC(=S)NNC(=O)c2ccncc2)c1 the results were CHT block inactive, AI-2 QS modul inactive, ALR inh inactive, CHT PAM inactive and PREPL inh inactive.
Screening Cc1c(Br)c([N+](=O)[O-])nn1CC(=O)NCC1CCCO1 (stereo not given) returned CHT block inactive, AI-2 QS modul inactive, ALR inh inactive, CHT PAM inactive and PREPL inh inactive.
Screening CC(C)(C)c1ccc(C(=O)c2c[nH]c(C(=O)O)c2)cc1 returned CHT block inactive, AI-2 QS modul inactive, ALR inh inactive, CHT PAM inactive and PREPL inh inactive.
For CCOC(=O)c1c(OCC)[nH]c2c1cc(O)c1ccccc12 the results were CHT block inactive, AI-2 QS modul inactive, ALR inh 99, CHT PAM inactive and PREPL inh inactive.
`CCn1c(=N)n(CC(O)COc2cccc(C)c2)c2ccccc21` (stereo not given) gave CHT block inactive, AI-2 QS modul inactive, ALR inh inactive, CHT PAM inactive and PREPL inh inactive.
`Cc1ccc(NC(=O)CSCC(=O)Nc2ccc(N3CCOCC3)c(Cl)c2)cc1` gave CHT block inactive, AI-2 QS modul inactive, ALR inh 98, CHT PAM inactive and PREPL inh inactive.
`O=C(/C=C/c1ccc[nH]1)c1ccccc1` gave CHT block inactive, AI-2 QS modul inactive, ALR inh 97.5, CHT PAM inactive and PREPL inh inactive.
`CC(=O)NCCc1nc2ccccc2n1CCOc1cccc(C)c1` gave CHT block inactive, AI-2 QS modul inactive, ALR inh inactive, CHT PAM inactive and PREPL inh inactive.
COc1cc(C=O)ccc1OCC(=O)Nc1ccc2c(c1)OCO2 was read as CHT block inactive, AI-2 QS modul inactive, ALR inh inactive, CHT PAM inactive and PREPL inh inactive.
CC1(C)CC(Nc2ccc(Nc3ccccc3)cc2)CC(C)(C)N1 was read as CHT block inactive, AI-2 QS modul inactive, ALR inh 99.0 and CHT PAM inactive.
`CCCCC[C@H]1CN(Cc2ccccc2)C(=O)[C@@H]1CC(=O)NCc1ccc(OC)cc1` gave CHT block inactive, AI-2 QS modul inactive, ALR inh inactive, CHT PAM inactive and PREPL inh inactive.
CC(=O)NC(C)C(c1cccs1)N1CCN(c2ccccc2)CC1 (stereo not given) was read as CHT block inactive, AI-2 QS modul inactive, ALR inh 98.9, CHT PAM inactive and PREPL inh inactive.
`CCOc1ccc(N2CC(C(=O)Nc3cccc(C(=O)NC4CC4)c3)CC2=O)cc1` (stereo not given) gave PREPL inh inactive.
Screening Nc1cc(Cl)nc(N/N=C/c2c(O)ccc3ccccc23)n1 returned CHT block inactive, AI-2 QS modul inactive, ALR inh inactive, CHT PAM inactive and PREPL inh 43.
Screening CCc1nnc(NS(=O)(=O)c2ccc(NC(=O)c3cccc4ccccc34)cc2)s1 returned CHT block inactive, AI-2 QS modul inactive, ALR inh inactive, CHT PAM inactive and PREPL inh inactive.
For CC(=O)C1=C(c2ccccc2)NC(=S)NC1c1cc(Cl)c(OC(C)C)c(Cl)c1 (stereo not given) the results were CHT block inactive, AI-2 QS modul inactive, ALR inh inactive, CHT PAM inactive and PREPL inh inactive.
For O=C(CSc1n[nH]c(=O)[nH]c1=O)N/N=C/c1ccccc1O the results were CHT block inactive, AI-2 QS modul inactive, CHT PAM inactive and PREPL inh inactive.
Screening CN1C(c2ccc(F)cc2)=CS/C1=C(/C#N)c1nnc(N2CCOCC2)n1-c1ccccc1 returned CHT block inactive, AI-2 QS modul inactive, ALR inh 98, CHT PAM inactive and PREPL inh inactive.
`CC(=O)c1ccc(NC(=O)CSc2nc(=O)n(CCN3CCOCC3)c3c2CCC3)cc1` gave CHT block inactive, AI-2 QS modul inactive, ALR inh 98.1, CHT PAM inactive and PREPL inh inactive.

High-throughput results as filed in PubChem.
